Sampled rows, rich in hits. Any-hit rate of the full collection: about 3.5%.
BoNT A protease: BoNT/A light chain protease inhibitors, primary screen, biochemical, flow cytometry, MLPCN library; multiplex microsphere protease substrate cleavage; AID 588499, 2011; inhibition, % at 10 µM; actives 0.17% (n = 360,000); Botulinum neurotoxin type A light chain protease (Clostridium botulinum A str. ATCC 3502); further: plate controls were buffer without enzyme for full effect and enzyme alone for no effect
Bead autofluor: flagged as autofluorescent in microsphere protease counterscreen; compound autofluorescence counterscreen, microsphere flow cytometry; active compounds read high; fluorescence intensity (concentration not given with the values); actives 3.1% (n = 360,000); AID 624483; in the data active means fluorescence intensity above about 16000; inconclusive means no clear call, values can overlap the other calls
BoNT F protease: BoNT/F light chain protease inhibitors, primary screen, biochemical, flow cytometry, MLPCN library | Botulinum neurotoxin type F light chain protease (Clostridium botulinum) | Multiplex microsphere protease cleavage assay | inhibition, % at 10 µM | actives 0.22% (n = 360,000) | AID 588497, 2011; in the data active means inhibition above about 35%, passing the limit was not always enough; inconclusive means no clear call, values can overlap the other calls; further: plate controls were buffer without enzyme for full effect and enzyme alone for no effect
Anthrax LF inh2: Bacillus anthracis LF protease inhibitors, primary screen, biochemical, multiplex microsphere, MLPCN library; Lethal factor (Bacillus anthracis), P15917; multiplex microsphere protease cleavage assay; inhibition, % at 10 µM; actives 0.12% (n = 360,000); AID 588501, 2011; further: plate controls were buffer without enzyme for full effect and enzyme alone for no effect
The depositor's hits bear a star; ? = inconclusive. Unless noted, no stated cut-off is given here; in the data, active means inhibition above about 30%; inconclusive means no clear call, values can overlap the other calls; inactive means below that.

SMILES | BoNT A protease | Bead autofluor | BoNT F protease | Anthrax LF inh2
Cn1c(=O)c(-c2ccccc2)nc2ccccc21 | -1 | 20471* | -3 | 2
CCCC(=O)NC1=C(C#N)C2(CCCC2)Cc2ccccc21 | ? | 17626* | -9 | -2
Cc1cccc(C)c1N1C(=O)[C@@H]2C(c3ccccc3Cl)=NO[C@@H]2C1=O | 0 | 5482 | 8 | -2
Cc1cc([N+](=O)[O-])nn1Cn1nc([N+](=O)[O-])cc1C | -1 | 3444 | -1 | 1
CC1(C)Cc2nc3sc4c(=O)n(CC(=O)NCc5ccco5)cnc4c3cc2CO1 | ? | 19965* | 12 | -4
CCN1C(=O)[C@H]2[C@@H](c3ccc(C(F)(F)F)cc3)N[C@]3(CCCN(Cc4ccccc4)C3=O)[C@H]2C1=O | 0 | 3658 | 8 | 1
Cc1c(C(=O)N(C)C)c2cc(Cl)ccc2n1O | 0 | 1995 | -1 | 0
COc1ccc(/C=C/C(=O)c2cc(Cl)ccc2O)c(OC)c1 | -1 | 6049 | -8 | -12
Cc1cc2cc(C(c3nnnn3CC3CCCO3)N3CCCc4ccccc43)c(=O)[nH]c2cc1C (configuration not stated) | 1 | 24311* | -11 | 1
COc1ccc(-c2noc(CCC(N)=O)n2)cc1OC | ? | 22164* | -8 | -4
CC1(C(=O)NS(=O)(=O)c2ccccc2Cl)CCN1C(=O)c1ccco1 (configuration not stated) | 0 | 3627 | 1 | -1
O=c1cc(/C=C/c2ccccc2)oc2ccccc12 | ? | 22100* | 6 | 1
CS(=O)(=O)N(CC(=O)N1CCCCCC1)Cc1ccc(Cl)cc1 | ? | 22456* | 4 | -1
CCN(CC)CCCN1C(=O)C(O)=C(C(=O)c2sc(C)nc2C)C1c1ccco1 (configuration not stated) | 10 | 19534* | 13 | -3
CC1(C)CC(=O)C=C(c2cccc(OC(=O)c3ccc(Br)cc3)c2)C1=O | 0 | 3823 | -1 | -1
NS(=O)(=O)c1ccc(NC(=S)Nc2ccc(OCc3ccccc3)cc2)cc1 | -1 | 4131 | 0 | -2
CC(=O)Nc1ccc(S(=O)(=O)NCc2ccc3[nH]c(C)cc3c2)cc1 | 53* | 3018 | -88 | -39
COc1ccccc1CNC(=O)CCN1C(=O)COc2ccc(C)cc21 | ? | 21217* | 5 | 0
OCCNc1nc2ccc(Cl)cc2[nH]1 | 4 | 22121* | 4 | 0
O=C(CCl)Nc1ccc(Oc2cnc3ccccc3n2)cc1 | 3 | 21837* | 5 | 0
COc1ccc(-c2csc(C(C)(O)c3ccncc3)n2)cc1OC (configuration not stated) | 0 | 3654 | 2 | -2
Cc1oc(C2CC2)cc1C(=O)O | 1 | 19572* | -1 | -2
O=C(Nc1ccc(S(=O)(=O)Nc2nccc(C3Cc4ccccc4C(=O)O3)n2)cc1)c1ccccc1 (configuration not stated) | 1 | 23166* | 2 | -2
O=C(c1cc(-c2cccs2)nc2ccccc12)N1CCN(S(=O)(=O)c2ccccc2)CC1 | 0 | 16484* | 3 | -3
O=C(CSc1ccc2nnc(-c3ccccc3)n2n1)NCc1ccco1 | ? | 20999* | -1 | -6
SMILES | BoNT A protease | Bead autofluor | BoNT F protease | Anthrax LF inh2
C[C@@H]1CN([C@@H](C)CO)C(=O)CCCn2nncc2CO[C@@H]1CN(C)C(=O)Nc1cccc(Oc2ccccn2)c1 | -1 | 2887 | -5 | -5
CN1CCC(OC(=O)c2ccc(Br)cc2)CC1 | 3 | 21548* | 5 | -1
COC(=O)c1ccccc1Sc1c(/C=N/OC(=O)c2ccccc2)c(C(F)(F)F)nn1C | -1 | 3305 | -11 | -5
CCN1CCN(c2nc3ccccc3nc2C(C#N)S(=O)(=O)c2ccc(C)c(C)c2)CC1 (configuration not stated) | 0 | 22821* | -2 | -1
O=C(NC(=S)Nc1ccc2c(c1)OCCO2)c1ccccc1 | ? | 25451* | -7 | -3
CCOC(=O)CC1=NN(c2ccccc2)C(=O)C1 | 0 | 2572 | -4 | 0
O=C(CC1Nc2ccccc2NC1=O)Nc1cc(Cl)cc(Cl)c1 (configuration not stated) | -6 | 22648* | -8 | 0
O=S(=O)(NC1CCCCCC1)c1cccc2cccnc12 | -2 | 16645* | -6 | -8
COc1ccccc1NC(=O)Cc1noc(CSc2nnc(N)s2)n1 | 0 | 2200 | 5 | -1
O=C(NCCCn1ccnc1)c1sc2cccc(F)c2c1Cl | 5 | 21856* | 4 | 5
Cc1ccc(-c2nnn(CC(=O)N(c3cccc(O)c3)C(C(=O)NC(C)(C)C)c3cccs3)n2)o1 (configuration not stated) | 0 | 16505* | 0 | -2

Compound activity from PubChem BioAssay.
